Screening results (PubChem)
An excerpt weighted towards active compounds, which were near 12% of everything screened.
JMJD2A Tudor inh: qHTS Assay for Inhibitors of JMJD2A-Tudor Domain; Lysine-specific demethylase 4A (Homo sapiens), O75164; AlphaScreen JMJD2A-Tudor / H3K4me3 peptide binding; Potency, µM (titrated, usually from 114 µM), inactives show at the highest dose activity change, negative = inhibition, usual class: inhibitors; 390,000 compounds, 4.4% hits; AID 504339, 2011; further: on the % scale 0 is the no-effect control and ±100 the full control effect; nearly all actives have a fitted effect of over 50% in size
HP1b chromo inh: HTS for Inhibitors of HP1-beta Chromodomain Interactions with Methylated Histone Tails | Chromobox protein homolog 1 (Homo sapiens), P83916 | AlphaScreen HP1-beta / biotin-H3K9me3 peptide binding | Potency, µM (top dose mostly 114 µM), without a hit: at the highest dose activity change, negative = inhibition, hits mostly inhibitors | 390,000 compounds, 0.56% hits; further: nearly all actives have a fitted effect of over 70% in size
Target sequence (P83916 whole entry, looked up): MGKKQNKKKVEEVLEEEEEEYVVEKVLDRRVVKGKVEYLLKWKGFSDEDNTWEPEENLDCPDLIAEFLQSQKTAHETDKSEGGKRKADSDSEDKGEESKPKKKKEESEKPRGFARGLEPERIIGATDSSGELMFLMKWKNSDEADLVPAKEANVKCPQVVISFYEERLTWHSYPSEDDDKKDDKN
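AlphaScreen: HP1-beta (50 nM) preformed 30 min with biotin-H3(1-18)K9me3 peptide (50 nM) in PBS pH 7.4, 0.01% Tween-20. Compound added for 30 min at RT, then streptavidin donor/nickel chelate acceptor beads (10 ug/mL) for 30 min.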
Sfp PPTase inh: qHTS Assay for Inhibitors of Bacillus subtilis Sfp phosphopantetheinyl transferase (PPTase); 4'-phosphopantetheinyl transferase ffp (Bacillus subtilis), Q9F4F7; Biochemical Sfp PPTase activity, qHTS; Potency, µM, inactives show largest response in the series, negative = inhibition, usual class: inhibitors; 310,000 compounds, 3.5% hits; AID 1490, 2009;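 further: the enzyme is Sfp with the accession as filed and its product quenches rhodamine fluorescence; 0% = enzyme reaction without inhibitor and -100% = no enzyme wells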
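Sfp 15 nM + cpd, 15 min RT; start w/ rhodamine-CoA 5 uM, BHQ-2-YbbR 12.5 uM (final); 50 mM Hepes pH 7.6, 10 mM MgCl2, 0.01% NP-40, 0.01% BSA; read 525/598 nm at 0 and 30 min.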
PLK1 PBD block: qHTS for Inhibitors of PLK1-PDB (polo-like kinase 1 - polo-box domain): Primary Screen; Serine/threonine-protein kinase PLK1 (Homo sapiens), P53350; Plk1 PBD binding of FITC phosphopeptide, fluorescence polarization; Potency, µM, for the others: max response, negative = inhibition, usual class: inhibitors; 360,000 compounds, 2.8% hits; further: series mostly up to about 57 µM; on the % scale 0 is the no-effect control and ±100 the full control effect; nearly all actives have a fitted effect of over 65% in size
G9a block: qHTS Assay for Inhibitors of Histone Lysine Methyltransferase G9a. Potency, µM (top dose mostly 102 µM), inactives show at the highest dose activity, negative = inhibition, usual class: inhibitors. G9a H3K9 monomethylation, AlphaScreen, 2 h. 350,000 compounds, 8.8% hits. AID 504332, 2011; further: on the % scale 0 is the no-effect control and ±100 the full control effect; nearly all actives have a fitted effect of over 75% in size
Target sequence (Q96KQ7 913-1193 limits assumed): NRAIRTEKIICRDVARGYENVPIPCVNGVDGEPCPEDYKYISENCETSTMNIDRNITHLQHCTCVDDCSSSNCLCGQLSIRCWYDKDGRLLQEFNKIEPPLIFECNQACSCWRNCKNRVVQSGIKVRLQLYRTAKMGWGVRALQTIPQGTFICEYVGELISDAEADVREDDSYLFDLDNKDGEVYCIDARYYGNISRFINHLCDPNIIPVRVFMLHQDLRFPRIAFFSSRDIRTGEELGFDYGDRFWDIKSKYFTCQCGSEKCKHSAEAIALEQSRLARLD
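Chemiluminescent proximity detection of H3K9 monomethylation, read after 10 min bead incubation in the dark. Reaction: 20 nM G9a, 500 nM biotin-H3K9 peptide, 20 uM SAM cofactor, 2 h, room temperature, following 15 min enzyme-compound preincubation.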
BAZ2B inh: qHTS Assay for Inhibitors of BAZ2B | Bromodomain adjacent to zinc finger domain protein 2B (Homo sapiens), Q9UIF8 | AlphaScreen BAZ2B-H3K14Ac peptide displacement | Potency, µM (highest dose often 114 µM), for the others: at the top dose activity change, negative = inhibition, most hits filed as inhibitors | 360,000 compounds, 4.4% hits; further: on the % scale 0 is the no-effect control and ±100 the full control effect; nearly all actives have a fitted effect of over 60% in size
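Inhibition is scored as reduced AlphaScreen emission. The BAZ2B/b-H3(5-23)K14Ac complex (50 nM each) in PBS pH 7.4, 0.01% Tween-20 meets compound (up to 110 uM) for 30 min at RT before bead addition.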
* hit, by the source's call; ? = inconclusive; / = not tested or not shown; ! = a repeat was not active; [ ] = remark or other dose. The call rests on the fitted dose curve; in most records, active means well fitted curve in the direction sought with a large enough effect; inconclusive means small, poorly fitted or top-dose-only effect, or another doubt; inactive means no such curve, though single readings can be large; an effect the other way counts as inactive or inconclusive. Potency means the concentration at half of the fitted maximal effect.

SMILES	JMJD2A Tudor inh	HP1b chromo inh	Sfp PPTase inh	PLK1 PBD block	G9a block	BAZ2B inh
Cc1cc2c(ncn2C)c(NS(=O)(=O)c2cc(Cl)ccc2Cl)c1C	-10%	35%	7%	-10%	8.9µM*	11%
COc1ccccc1CNC(=O)C1CCN(S(=O)(=O)c2ccc3c(c2)OCCCO3)CC1	-5%	5%	10%	4%	-14%[59 µM]	9%
CCOc1ccccc1NC(=S)N1CCN(c2nc(-c3cccc(OC)c3)cs2)CC1	-33%	-21%	-24%	-13%	/	?
CC(C)(NO)/C(=N\O)c1ccccc1	13µM*	71µM*	-7%	-4%	10µM*	40µM*
c1ccc(CCCN2CCN(c3ccccn3)CC2)cc1	25µM*	?	-19%	-13%	40µM*	?
O=C1C(Cc2ccccc2)Nc2ncnc(N3CCOCC3)c2N1Cc1ccc(Cl)cc1 (stereo unspecified)	?	18%	/	27µM*!	4.5µM*	-26%
O=C(CSCc1ccccc1Br)NNC(=S)NCc1ccco1	?	-2%	21%	?	40µM*	-31%
Cc1ccccc1-c1nc(CS(=O)(=O)CC(=O)N2CCN(C)CC2)c(C)o1	-18%	26%	7%	-9%	-41%	-10%
C(=N/N1CCN(c2ccccc2)CC1)/c1ccncc1	?	-15%	2%	-4%	?	-39%
Cc1sc2nc(SCC(=O)Nc3cccc(S(N)(=O)=O)c3)[nH]c(=O)c2c1C	89µM*	?	/	24µM*	/	/
N#Cc1ccc(C(=O)OCC(=O)NC2CCCC2)cc1	-3%	32%	17%	-1%	45µM*	5%
CCCCCCCCCCCCCCCCCC[N+](C)(C)CCC[Si](OC)(OC)OC	/	/	14%	/	30%[59 µM]	/
Cc1ccc(C)c(OCCn2c(-c3ccc(Cl)cc3)nc3ccccc3c2=O)c1C	1%	68%	/	/	-15%[59 µM]	16%
O=C(NCCN1CCOCC1)/C(=C\c1ccc(Br)cc1)NC(=O)c1cccs1	-3%	27%	11%	-5%	-2%[59 µM]	3%
Brc1nc(Br)n(Cc2ccccc2)n1	-3%	39%	15%	-8%	16%	4%
COCC(=O)N1CCC2(CC1)CCN(C(c1ccccc1)c1ccccc1)CC2	/	/	5%	/	8%[12.7 µM]	/
CCOc1cc(/C=N/O)ccc1OCc1ccc(F)cc1	28µM*	?	-4%	24µM*	-5%[59 µM]	3%
COc1ccccc1N1CCN(C(=O)c2sc3ncnc(N4CCN(c5ccccn5)CC4)c3c2C)CC1	-32%	-5%	-3%	-6%	-23%	?
CCOC(=O)CSc1nc(N)c(C#N)c(-c2ccc(OC)cc2)c1C#N	6%	58%	-12%	-20%	50µM*	7%
O=C(/C=C/c1ccccc1[N+](=O)[O-])NCc1ccccc1Cl	-7%	27%	-6%	-6%	2%	-1%
N#CCC(=O)Nc1ccc(C(=O)OCC(=O)c2ccc3c(c2)OCCO3)cc1	18µM*	-9%	-10%	12µM*	53%	-8%
Cn1cc(C(=O)CCl)c2ccccc21	-14%	43%	1%	24µM*	-8%[0.501 µM]	4%
S=c1[nH]nc(Cc2ccccc2)n1-c1ccc(Cl)cc1	79µM*	1%	14%	-24%	?	-25%
NS(=O)(=O)c1ccc(NC(=O)CSc2nc3c(cnn3-c3ccccn3)c(=O)[nH]2)cc1	?	14%	/	-12%	40µM*	9%
COc1ccc(/C=C/C(=O)NC(=S)Nc2ccc(S(=O)(=O)Nc3ccc(OC)nn3)cc2)cc1	-21%	-17%	2%	-25%	?	-24%
SMILES	JMJD2A Tudor inh	HP1b chromo inh	Sfp PPTase inh	PLK1 PBD block	G9a block	BAZ2B inh
COC(=O)c1cccc(C23CC4(C2)[C@H](CN(CC2CCCCC2)[C@@H]4c2ccccc2)C3c2ccc(C(F)(F)F)cc2)c1 (stereo partly specified)	/	/	15%	/	/	/
CCOC(=O)c1c(NC(=O)CC)sc(C(=O)NC2CCCC2)c1C	-22%	9%	-1%	-12%	19%	2%
C#CCSc1nnnn1-c1ccc(OCC)cc1	3%	58%	-4%	-1%	50µM*	-1%
COc1ccc(CCNc2oc(COc3ccccc3F)nc2C#N)cc1	-30%	-26%	2%	-1%	35µM*	?
CCC(=C(c1ccc(OC)cc1)c1ccc(OC)cc1)c1cn(CC(O)CN(CCO)CCO)c2ccccc12 (stereo unspecified)	45µM*	-6%	?	-6%	40µM*	35µM*
CC(NC(=O)CN1CCN(c2cccc(Cl)c2)CC1)c1ccccc1 (stereo unspecified)	-12%	6%	-1%	-11%	/	6%
Brc1cccc(CN2CCN(c3ncccn3)CC2)c1	20µM*	?	-8%	2%	10µM*	?
C=CCn1c(-c2cccnc2)n[nH]c1=S	20µM*	44%	12%	1%	45µM*	-28%
N/C(Cc1cccc2ccccc12)=N\OC(=O)c1ccc(Br)o1	/	/	-15%	/	45µM*	-33%
COc1ccc(NC(=O)c2oc3ccccc3c2NC(=O)Cc2cccs2)cc1	-11%	24%	/	/	6%[59 µM]	-25%
O=C1CCCN1CCCNC(=S)Nc1ccc(Nc2ccccc2)cc1	-15%	-7%	56µM*	-30%	/	?
CCC(C(=O)NC1CCCCC1)N(Cc1cccs1)C(=O)CCC(=O)Nc1cc(C)on1 (stereo unspecified)	-3%	-5%	20%	3%	-1%	-6%
O=C1CCCN1CCCNC(=S)Nc1ccccc1	7%[57.1 µM]	56%	-29%	-17%	/	2%
O=C1c2ccccc2C(=O)N1CCc1nc2ccccc2c(=O)n1Cc1ccco1	2%	30%	50µM*	-1%	-29%[59 µM]	0%
O=C(COc1ncnc2ccccc12)N1CCN(C(=O)c2ccco2)CC1	-2%	26%	15%	-11%	-6%	3%
CC1CC(C)CN(C(=O)CCc2nnc3ccc(N4CCCCC4)nn23)C1 (stereo unspecified)	40µM*	11%	7%	30µM*	79µM*	-22%
CC1CCN(CCCn2c(=S)[nH]c3c(sc4ccc([N+](=O)[O-])cc43)c2=O)CC1	-13%	28%	56µM*	-9%	40µM*	-17%
COC(=O)C1C(=O)C(C(=O)/C=C/c2ccco2)C(=O)CC1(C)C (stereo unspecified)	/	/	56µM*	/	/	/
CC1=C(C(=O)N2CCN(c3cccc(Cl)c3)CC2)C2(CCCCC2)OC1=O	-29%	-11%	/	/	-24%[59 µM]	-15%
